For assay [1] the following is noted: Ebola virus entry assay, green fluorescence channel.
The conditions of assay [2]: Ebola virus entry assay, blue channel fluorescence.
For assay [3] the following is noted: Ebola virus entry assay, ratio channel.
The conditions of assay [4]: Ebola virus entry assay, green channel fluorescence.
The conditions of assay [5]: Ebola virus entry assay, reporter ratio channel; Channel type: primary.

Values without a mark were called inactive. For some of these results: Results with a measured potency or affinity are listed apart. Calls of active or inactive are those of the source. No rule for the calls is given here.
For efficacy in this document: 0% is about no effect.

For the molecule `CN1C(=O)CN=C(c2ccccc2)c2cc(Cl)ccc21`, the efficacy in assay [1] is -37.3%. Moreover, the figures for the AC50 in assay [2] and in assay [5] were 25.1 µM (active) and 35.5 µM (active), respectively. In addition, the result in assay [3] and in assay [4] was inactive.

Take `C=CC[N+]1([C@H]2C[C@H]3[C@@H]4CC[C@H]5C[C@H](OC(C)=O)[C@@H](N6CCCCC6)C[C@]5(C)[C@H]4CC[C@]3(C)[C@H]2OC(=O)CC)CCCCC1`: the efficacy in assay [1] is 47.7%. In addition, the AC50 in assay [2] was 14.1 µM (active); in assay [5] it was 28.2 µM (active). Further, the outcome in assay [3] and in assay [4] was inactive.

Consider `CC1(C)O[C@@H]2C[C@H]3[C@@H]4CCC5=CC(=O)CC[C@]5(C)[C@@]4(F)[C@@H](O)C[C@]3(C)[C@]2(C(=O)CCl)O1`, for which the efficacy in assay [1] was 53.9%. In addition, the AC50 in assay [2] was 12.6 µM (active); in assay [3], 10 µM (active); in assay [5], 10 µM (active). The outcome in assay [4] was inactive.

Take `CCc1cc(Cl)c(OC)c(C(=O)NC[C@@H]2CCCN2CC)c1O`: the efficacy in assay [1] was 38.6%. For the same molecule, the AC50 is 31.6 µM (active) in assay [2], 20 µM (active) in assay [3] and 20 µM (active) in assay [5]. The molecule was classed as inactive in assay [4].

Consider `O=c1[nH]sc2cc(Cl)ccc12`, for which the efficacy in assay [1] is -42.1%. Besides, the AC50 in assay [2] and in assay [5] was 39.8 µM (active) throughout. Further, the result in assay [3] and in assay [4] was inactive.

As for `O=c1oc2c(O)c(O)cc3c(=O)oc4c(O)c(O)cc1c4c23`, in assay [1], the efficacy was 33.8%. The AC50 in assay [2], in assay [3] and in assay [5] was 11.2 µM (active) throughout. Besides, the molecule was called inactive in assay [4].

Regarding `Fc1ccc(C(c2ccc(F)cc2)N2CCNCC2)cc1`, the efficacy in assay [1] is 28.7%. The AC50 in assay [2], in assay [3] and in assay [5] was 10 µM (active) in each case. Moreover, the call in assay [4] was inactive.

For the molecule `CN1CCc2cc(Cl)c(O)cc2[C@H]2c3ccccc3CC[C@@H]21`, the efficacy in assay [1] was 24%. Moreover, the AC50 in assay [2] is 25.1 µM (active); in assay [3], 17.8 µM (active); in assay [5] it was 17.8 µM (active). For the same molecule, the molecule was called inactive in assay [4].

For `Cc1cc2c(OCC(CNC(C)(C)C)OC(=O)c3ccccc3)cccc2[nH]1` (stereo not given), the efficacy in assay [1] is 15.1%. The AC50 is 25.1 µM (active) in assay [2], 28.2 µM (active) in assay [3] and 28.2 µM (active) in assay [5]. Besides, in assay [4], the outcome was inactive.

On to `c1ccc(CCNc2nc(-c3ccccc3)cs2)cc1`, for which the efficacy in assay [1] is 29.5%. For the same molecule, the AC50 in assay [2] and in assay [5] was 39.8 µM (active) each time. Also, the result in assay [3] and in assay [4] was inactive.

Take `CCC(C)(C)c1ccc(CC(C)CN2C[C@@H](C)O[C@@H](C)C2)cc1` (stereo not given in full): the efficacy in assay [1] was -29.5%. In addition, the AC50 in assay [2] and in assay [5] was 39.8 µM (active) in each case. Also, the result in assay [3] and in assay [4] was inactive.

Turning to `CCCCN=C(N)N=C(N)N`, the efficacy in assay [1] was 24.1%. Moreover, the call in assay [2], in assay [3], in assay [4] and in assay [5] was inactive.

Regarding `CCCOc1ccc2nc(NC(=O)OC)[nH]c2c1`, the efficacy in assay [1] is -28.5%. The AC50 is 0.501 µM (active) in assay [2], 0.562 µM (active) in assay [3] and 0.562 µM (active) in assay [5]. Further, in assay [4], the call was inactive.

Consider `O=C(Nc1ncc([N+](=O)[O-])s1)c1cccs1`, for which the efficacy in assay [1] was -37.9%. In addition, the molecule was called inactive in assay [2], in assay [3], in assay [4] and in assay [5].

On to `CCOc1ccc2nc(S(N)(=O)=O)sc2c1`, for which the efficacy in assay [1] was 31.6%. Also, the outcome in assay [2], in assay [3], in assay [4] and in assay [5] was inactive.

Regarding `Cc1cccc(OCC(O)CNC(C)(C)C)c1C` (stereo not given), in assay [1], the efficacy was -12.5%. Besides, the AC50 in assay [2] and in assay [5] was 39.8 µM (active) throughout. The result in assay [3] and in assay [4] was inactive.

With `CCOC(=O)C1=C[C@]2(CC)CCCN3CCc4c(n1c1ccccc41)[C@@H]32`, the efficacy in assay [1] was -42.6%. Besides, the AC50 in assay [2] is 12.6 µM (active); in assay [3], 17.8 µM (active); in assay [5], 17.8 µM (active). The outcome in assay [4] was inactive.

Turning to `CCN(CC)CCSC(=O)C(c1ccccc1)c1ccccc1`, the efficacy in assay [1] is -29.7%. The AC50 in assay [2] was 31.6 µM (active); in assay [5], 39.8 µM (active). In addition, the result in assay [3] and in assay [4] was inactive.

`CC(C)(C)OC(=O)c1ncn2c1[C@@H]1CCCN1C(=O)c1c(Br)cccc1-2`: the efficacy in assay [1] was 19.6%. Also, the molecule was classed as inactive in assay [2], in assay [3], in assay [4] and in assay [5].

`CN(Cc1ccc(C(C)(C)C)cc1)Cc1cccc2ccccc12`: the efficacy in assay [1] was -29.5%. Moreover, the AC50 was 35.5 µM (active) in assay [2] and 39.8 µM (active) in assay [5]. The result in assay [3] and in assay [4] was inactive.

In the case of `O=C(O)Cc1ccc(CCNS(=O)(=O)c2ccc(Cl)cc2)cc1`, in assay [1], the efficacy is 18.5%. The outcome in assay [2], in assay [3], in assay [4] and in assay [5] was inactive.

For `COc1ccc2cc3[n+](cc2c1OC)CCc1cc2c(cc1-3)OCO2`, the efficacy in assay [1] is 30.3%. The molecule was called inactive in assay [2], in assay [3], in assay [4] and in assay [5].

Regarding `C[C@]12CC[C@H]3[C@@H](CCC4=CC(=O)CC[C@@H]43)[C@@H]1CC[C@@H]2O`, the efficacy in assay [1] was -8.66%. The molecule was classed as inactive in assay [2], in assay [3], in assay [4] and in assay [5].

With `Nc1ccc(Cl)cc1C(=O)c1ccccc1F`, in assay [1], the efficacy is -39%. The AC50 in assay [2] and in assay [5] was 31.6 µM (active) each time. Besides, the outcome in assay [3] and in assay [4] was inactive.

Take `CCN1CCCC1CNC(=O)C(O)(c1ccccc1)c1ccccc1` (stereo not given): the efficacy in assay [1] is 28.7%. Moreover, the AC50 is 15.8 µM (active) in assay [2], 20 µM (active) in assay [3] and 20 µM (active) in assay [5]. Further, the outcome in assay [4] was inactive.

For `Cc1c(C)n(CCN(C)C)c2ccc(C(=O)OCCN(C)C)cc12`, the efficacy in assay [1] is -26.4%. Further, the AC50 in assay [2] was 2.24 µM (active); in assay [3], 2.51 µM (active); in assay [5], 2.51 µM (active). Besides, the outcome in assay [4] was inactive.

The term AC50 denotes the midpoint of the concentration-response curve, whichever way the signal moves.
